Assay outcomes: PubChem, National Center for Advancing Translational Sciences (NCATS)
The list is not random: actives were taken first. Their share in the collection is about 3.6%.
TSHR agonist – qHTS Assay for Agonists of the Thyroid Stimulating Hormone Receptor; HEK293-CNG-TSHR cells (CNG channel as cAMP sensor), membrane potential dye, cAMP; actives 0.48% (n = 73,000); Potency, µM (series often up to 57.1 µM), for the others: top-dose activation, usual class: activators; active means well fitted activation curve with a large enough effect in the main read-out, with a control signal flat, not every such curve was filed as active; inconclusive means small, poorly fitted or top-dose-only effect, or a change in a side signal; inactive means no such curve, though single readings can be large or run the other way; % of control where 0% means no effect;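 further: the control signal comes from parental cells without the receptor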
Target sequence (P16473 whole entry, looked up): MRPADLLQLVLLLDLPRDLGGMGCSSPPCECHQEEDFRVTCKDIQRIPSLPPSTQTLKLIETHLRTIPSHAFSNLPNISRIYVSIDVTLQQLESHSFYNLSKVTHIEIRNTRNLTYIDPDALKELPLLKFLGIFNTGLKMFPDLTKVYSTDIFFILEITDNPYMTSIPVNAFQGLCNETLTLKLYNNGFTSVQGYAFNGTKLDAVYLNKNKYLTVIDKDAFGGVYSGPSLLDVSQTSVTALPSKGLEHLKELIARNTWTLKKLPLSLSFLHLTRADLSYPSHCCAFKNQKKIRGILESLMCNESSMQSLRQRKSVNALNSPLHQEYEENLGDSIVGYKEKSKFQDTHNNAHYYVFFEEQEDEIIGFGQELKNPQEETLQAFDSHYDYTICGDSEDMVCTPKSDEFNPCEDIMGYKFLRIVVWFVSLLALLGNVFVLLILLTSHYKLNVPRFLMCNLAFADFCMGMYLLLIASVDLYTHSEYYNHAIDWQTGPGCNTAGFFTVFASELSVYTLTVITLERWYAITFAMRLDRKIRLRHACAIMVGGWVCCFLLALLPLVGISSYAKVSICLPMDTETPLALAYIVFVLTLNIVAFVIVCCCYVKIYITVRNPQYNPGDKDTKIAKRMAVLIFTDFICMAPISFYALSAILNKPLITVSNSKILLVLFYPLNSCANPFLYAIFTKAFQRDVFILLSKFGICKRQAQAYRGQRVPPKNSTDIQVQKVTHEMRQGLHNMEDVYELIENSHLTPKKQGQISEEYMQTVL
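HEK 293 cells stably expressing TSHR and a modified CNG channel, with CNG-only parental cells as counterscreen, were preloaded 60 min at room temperature with membrane potential dye containing 100 uM RO 20-1724. Compound exposure was 30 min, and depolarization was read as fluorescence at 590 nm.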
IkB signaling – IkB Signaling; ABC-DLBCL IkBa-CBG/CBR dual luciferase ratio, 4 h; response scale: scaled: untreated 0%, proteasome inhibitor 100%; Potency, µM (top dose mostly 57.1 µM), for the others: at the highest dose IkBa stabilization activation; actives 0.04% (n = 110,000); AID 445, 2006; active means well fitted curve in the direction sought with a large enough effect in the signal ratio, not every such curve was filed as active; inconclusive means small, poorly fitted or top-dose-only effect, or a change in a side signal; the % refers to the signal ratio;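 further: the direction sought is a rising ratio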
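Curves were fitted separately to fusion (green), unfused (red) and ratio luminescence, then classed by r2, magnitude and activity. Cells: OCI-Ly3, 4 h compound plus doxycycline at 37C; 10 uM MG-132 defined full response.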
HEK293 cAMP cs – qHTS Assay for Agonists of the Thyroid Stimulating Hormone Receptor: Activators of Intracellular cAMP Concentrations in Parental HEK 293; parental HEK293 CNG cAMP sensor, membrane potential fluorescence; Potency, µM (titrated, usually from 57.1 µM), without a hit: at the highest dose activation, usual class: activators; actives 2.5% (n = 73,000); further: % of control where 0% means no effect; nearly all actives have a fitted effect of over 55% in size
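Parental HEK 293 cells stably expressing a cAMP-gated CNG channel were loaded with membrane potential dye containing 100 uM RO 20-1724 for 60 min. Compound added for 30 min; depolarization read as fluorescence intensity at 590 nm.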
ERK AVP inh – qHTS Assay for Inhibitors of the ERK Signaling Pathway using a Homogeneous Screening Assay | HEK293-V1b, vasopressin-stimulated pERK AlphaScreen | Potency, µM (titrated, usually from 57.5 µM), inactives show top-dose activity, negative = inhibition, usual class: inhibitors | actives 0.99% (n = 72,000); further: on the % scale 0 is the no-effect control and ±100 the full control effect; nearly all actives have a fitted effect of over 55% in size
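HEK293 cells stably expressing V1b receptor, seeded overnight in 1% FBS, were treated with compounds for 30 min at 37C, then stimulated 5 min with 25 nM vasopressin; phospho-ERK read by AlphaScreen SureFire after lysis.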
CRE Fsk mod – Cell signaling CRE-BLA (Fsk stim); AID 662, 2007; actives 2.5% (n = 71,000); Potency, µM (titrated, usually from 38.2 µM), without a hit: at the top dose activity change, negative = inhibition, usual class: activators; CHO CRE-bla reporter (cAMP response element driving beta-lactamase), forskolin EC10, beta-lactamase ratio; active means well fitted activation curve with a large enough effect in the signal ratio, with a control signal flat, not every such curve was filed as active; inconclusive means small, poorly fitted or top-dose-only effect, or effect the other way, or a change in a side signal; the % refers to the signal ratio; further: % of control where 0% means no effect
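Titrated compounds plus EC10 NKH 477 on CHO CRE-bla cells, 3 h, 37 °C. CCF4, 2 h RT. Ratio 460/530 nm → AC50.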
The depositor's hits bear a star; u = inconclusive; x = no result given; [ ] = another dose, or the depositor's remark. Unless noted, the call rests on the fitted dose curve; in most records, active means well fitted curve in the direction sought with a large enough effect; inconclusive means small, poorly fitted or top-dose-only effect, or another doubt; inactive means no such curve, though single readings can be large; an effect the other way counts as inactive or inconclusive. Potency means the concentration at half of the fitted maximal effect.

SMILES	TSHR agonist	IkB signaling	HEK293 cAMP cs	ERK AVP inh	CRE Fsk mod
CCn1c(SCC(=O)N2CCCC2)nc2c1c(=O)n(C)c(=O)n2C	-1%	0%	1%	20µM*	u
COc1ccc(C(C)=O)cc1COC(=O)c1ccc2c(c1)OCO2	u	-1%	32µM*	25%	u
c1ccc(CNc2ncnc3ccc(-c4ccoc4)cc23)cc1	-5%	1%[11.4 µM]	10%	-7%	-20%
CCn1c(SCC(=O)NCc2ccco2)nc2cccnc21	-3%	2%	5%	-2%	u
COc1ccc(Nc2nc(C)c3ccccc3n2)cc1	5%	8%	4%	u	0%
Cc1ccc2[nH]c(CSc3nnc(NC(=O)c4ccccc4F)s3)cc(=O)c2c1	x	-3%	x	x	x
Cc1c(CCC(=O)O)c(=O)oc2cc(O)ccc12	u	-1%	u	-9%	u
COc1ccc(-c2cc(N)n(S(=O)(=O)c3c(F)c(F)c(F)c(F)c3F)n2)cc1OC	0.79µM*	u	12%	5µM*	21%
Cc1cc(N2CCN(C(=O)c3ccco3)CC2)n2nc(-c3cccc(Cl)c3)cc2n1	u	5%	u	25µM*	u
Cc1ccsc1-c1nc(CSCC(=O)NCc2ccc3c(c2)OCO3)c(C)o1	20µM*	u	20%	u	20%
Cc1c2c(nc3c(C(=O)NC4CCCC4)cnn13)CCCC2	u	-1%	u	0%	2.5µM*
O=C(c1cc2nc(-c3ccc(F)cc3)cc(C(F)(F)F)n2n1)N1CCCC1	9%[11.4 µM]	1%	0%[11.4 µM]	17%	u
Cc1cc(C)c2c(N)c(C(=O)N3CCN(c4ncccn4)CC3)sc2n1	1%	0%	3%	3%	13µM*
Cc1ccc(-c2nnc3n2N=C(c2ccc(Br)cc2)CS3)cc1	11%	-4%	15%	-15%	10µM*
CCn1c2ccccc2c2nnc(SCc3ccc(C(=O)OC)o3)nc21	u	u	u	-9%	2µM*
COc1cc(C2N(c3ccccc3)CCN2c2ccccc2)ccc1OC(C)=O	3.2µM*	1%	7%	-17%	u
Nc1cc([N+](=O)[O-])ccc1C(=O)O	-4%	14%	11%	-10%	-4%
O=C(COc1ccccc1)Nc1cccc(-c2nnc(-c3ccccc3)o2)c1	u	u	25µM*	-3%	-2%
CCOC(=O)C1CCN(c2c(NCc3ccc(C(=O)NC(C)CC)cc3)c(=O)c2=O)CC1 (stereo unspecified)	-2%	0%	4%	21%	u
CCS(=O)(=O)N1CCCC(C(=O)NC2CCCCC2)C1 (stereo unspecified)	5%	0%	1%	26%	28%
COc1cc(/C=C\C(=O)CC(=O)/C=C\c2ccc(O)c(OC)c2)ccc1O	u	15%[11.4 µM]	-36%	x	u
COCCCn1c(=S)[nH]c2ncccc2c1=O	1%	-1%	2%	9%	u
CC(c1ccco1)N(C(=O)CSc1ccc(Br)cc1)c1ccccn1 (stereo unspecified)	u	u	25µM*	19%	-21%
Cn1c(=O)c(-c2cccs2)nc2cnc(Oc3ccccc3)nc21	x	-2%[11.4 µM]	10%	-13%	u
COC(=O)[C@@]1(Cc2ccc(OC)cc2)[C@H]2c3cc(C(=O)N4CCCC4)n(Cc4ccccn4)c3C[C@H]2CN1C(=O)c1ccccc1	u	x	u	3%	-10%
SMILES	TSHR agonist	IkB signaling	HEK293 cAMP cs	ERK AVP inh	CRE Fsk mod
CC(C)n1c(=N)c(C(=O)NCCc2ccccc2)cc2c(=O)n3ccccc3nc21	u	-4%	-82%	-4%	10µM*
COc1ccc2nc(SCc3nc(N)nc(Nc4ccccc4)n3)[nH]c2c1	5%	u	-3%	u	2µM*
CCOC(=O)c1c(-c2ccc(C)o2)csc1NC(=O)CSc1nncs1	u	u	25µM*	8%	u
COc1cccc(CNC(=O)CN2C(=O)COc3ccc(S(=O)(=O)N4CCCCC4)cc32)c1	x	1%	x	x	x
COc1ccc(C(=O)Nc2ccc(-c3cc4ccccc4oc3=O)c(C)c2)cc1Br	x	3%	x	x	x
CCN(CC)c1ccc(NC(=O)C2CCCN(S(=O)(=O)c3ccc4c(c3)oc(=O)n4C)C2)c(C)c1 (stereo unspecified)	x	2%	x	x	x
COC(=O)c1c(-c2cccnc2)csc1NC(=O)c1cc(C)on1	-3%	u	0%	-15%	2.5µM*
COc1cccc(CNC(=O)CSc2nc3ccccc3nc2Cc2ccccc2)c1	x	-1%	x	x	x
COc1ccc(CN(C(=O)CN2C(=O)C(C)Oc3ccccc32)C2CCCC2)c(OC)c1 (stereo unspecified)	u	4%	25µM*	-18%	17%
CCOC(=O)c1ccc(Oc2nc(SC)nc(N(C)C)n2)cc1	u	u	3.2µM*	71%	u
CCOC(=O)CNc1c(-c2ccc(O)cc2)nc2ccc(Cl)cn12	-5%	u	-20%	u	u
Cc1cc(C)cc(N(CC(=O)NCc2cccnc2)S(C)(=O)=O)c1	1%	0%	-3%	15%	20%
COC(=O)Nc1nc2ccc(C(=O)c3ccccc3)cc2[nH]1	-12%[25.6 µM]	u	8%[25.6 µM]	-7%	10µM*
Cc1ccc(C(=O)N2CCN(c3ccccc3)CC2)cc1C	u	-1%	25µM*	52%	0%
O=C(c1ccco1)N1CCN(S(=O)(=O)c2ccc(C3CCCCC3)cc2)CC1	u	8%	25µM*	24%	3%
C=CCNC(=O)c1c(N)n(-c2ccc3c(c2)OCO3)c2nc3ccccc3nc12	-1%	-1%	1%	1%	1µM*
O=C(c1cnc(N2CCOCC2)c2ccccc12)N1CCN(c2ccccc2F)CC1	x	0%	x	x	x
CN1CCN(C2=C(Cl)C(=O)N(Cc3ccccc3)C2=O)CC1	-1%	1%	3%	u	-19%
CC1CCc2sc3nc(NCc4ccco4)n4ncnc4c3c2C1 (stereo unspecified)	10%	-2%	2%	u	u
Cc1sc2nc(SCc3nnc(-c4cccs4)o3)n(C3CCCC3)c(=O)c2c1C	u	1%	u	16%	u
CCOc1ccc(OCC)c(N=c2oc3c(C)ncc(CO)c3cc2C(N)=O)c1	-2%	-1%	4%	13%	13%
N#CCCCSc1nnc(CSc2nc3ccccc3s2)n1-c1ccccc1	u	u	u	25µM*	u
COC(=O)c1ccccc1NC(=O)NCc1ccco1	9%	2%	5%	u	-6%
CCCCNC(=O)CN1CCN(c2ncc(NC(=O)c3ccc(Cl)cc3)cc2C(=O)O)CC1	x	-1%	x	x	x
